Records with an inconclusive call do not appear. Calls of active or inactive are those of the source. Unless noted, calls follow the shape of the dose curve; as a rule, active = well fitted curve in the direction sought with a large enough effect in the repeat runs; inconclusive = weak or mixed curves; inactive = no such curve, though single readings can be large; an effect the other way counts as inactive or inconclusive.
Columns and labels:
[1] = qHTS RealTime-Glo MT Cell Viability Assay in HEK293 cells - 0 hour (AID 1224880); also: top concentration of the series differs between compounds; nearly all actives have a fitted effect of over 45% in size
Outline: (§1)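 Viable HEK293 cells reduce a cell-permeant prosubstrate; the product diffuses out and is consumed by NanoLuc in the medium to give light. Compounds went in after a 5 h incubation and plates were read over the treatment course.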

[2] = A CellTox Green Cytotoxicity Assay to monitor cytotoxicity in HEK293 cells - 32 hour (AID 1224881); also: nearly all actives have a fitted effect of over 40% in size
Outline: (§2)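 Fluorescence intensity, read at 0, 8, 16, 24, 32 and 40 h of compound treatment, reflected dye binding to DNA of dead HEK293 cells; compounds (23 nL, DMSO) were added 5 h after plating cells with reagent.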

[3] = A CellTox Green Cytotoxicity Assay to monitor cytotoxicity in HepG2 cells - 0 hour (AID 1224882); also: nearly all actives have a fitted effect of over 35% in size
Outline: (§3)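 Using 1536-well format, dye-containing HepG2 suspension was seeded, allowed 5 h at 37 C/5% CO2, dosed by pintool with compounds, positive and negative controls, and imaged for fluorescence across 40 h.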

[4] = A CellTox Green Cytotoxicity Assay to monitor cytotoxicity in HEK293 cells - 8 hour (AID 1224884); also: nearly all actives have a fitted effect of over 35% in size
Outline: as §2

[5] = qHTS RealTime-Glo MT Cell Viability Assay in HepG2 cells - 16 hour (AID 1224885); also: nearly all actives have a fitted effect of over 50% in size
Outline: (§4)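 Real-time, nonlytic viability: 600 HepG2 cells/well mixed with NanoLuc enzyme plus prosubstrate; 5 h settle, compound (DMSO) added by pintool; luminescence monitored over 40 h at 37 C.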

[6] = qHTS RealTime-Glo MT Cell Viability Assay in HEK293 cells - 24 hour (AID 1224886); also: top concentration of the series differs between compounds; nearly all actives have a fitted effect of over 50% in size
Outline: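 Cells + reagent dispensed (600 cells/well, HEK293) → 5 h at 37 C/5% CO2 → 23 nL compound in DMSO pinned → 40 h at 37 C → luminescence read at 0, 8, 16, 24, 32, 40 h.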

[7] = qHTS RealTime-Glo MT Cell Viability Assay in HEK293 cells - 8 hour (AID 1224887); also: top concentration of the series differs between compounds; nearly all actives have a fitted effect of over 50% in size
Outline: as §1

[8] = A CellTox Green Cytotoxicity Assay to monitor cytotoxicity in HEK293 cells - 16 hour (AID 1224888); also: nearly all actives have a fitted effect of over 35% in size
Outline: as §2

[9] = qHTS RealTime-Glo MT Cell Viability Assay in HepG2 cells - 0 hour (AID 1224889); also: nearly all actives have a fitted effect of over 50% in size
Outline: as §4

[10] = A CellTox Green Cytotoxicity Assay to monitor cytotoxicity in HepG2 cells - 8 hour (AID 1224890); also: nearly all actives have a fitted effect of over 45% in size
Outline: as §3

[11] = qHTS assay to identify small molecule antagonists of the estrogen receptor alpha (ER-alpha) signaling pathway using the BG1 cell line in the presence of 0.1 nM 17-beta-estradiol - cell viability counter screen (AID 1259241); also: nearly all actives have a fitted effect of over 40% in size
Outline: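 In this screen, hormone-deprived VM7Luc4E2 cells were seeded at 4,000 per well, dosed with compound and 0.1 nM estradiol final, and incubated 22 hr at 37C and 5% CO2; fluorogenic live-cell protease signal reported viability.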

[12] = qHTS assay to identify small molecule antagonists of the androgen receptor (AR) signaling pathway using the MDA cell line in the presence of 0.5 nM R1881 - cell viability counter screen (AID 1259242); also: nearly all actives have a fitted effect of over 45% in size
Outline: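 Viability of MDA-kb2 cells was multiplexed with the luciferase AR readout; after 16 hr with compounds and R1881 at 0.5 nM final, CellTiter-Fluor fluorescence was recorded.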

[13] = qHTS assay to identify small molecule HDAC inhibitors (AID 1259364);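 also: wild-type HCT-116 cells with endogenous class I/II HDAC activity; top concentration of the series differs between compounds; nearly all actives have a fitted effect of over 45% in size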
Outline: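 Read-out: luminescence of HDAC-Glo I/II reagent, 30 min RT, reflecting class I/II deacetylase activity in whole HCT-116 cells pre-exposed 2 h to DMSO-dissolved compounds.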

[14] = qHTS assay to identify small molecule HDAC inhibitors - cell viability counter screen (AID 1259365)
Outline: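 Measured quantity is CellTiter-Glo luminescence from wild-type HCT-116 cells after compound incubation of 2hr at 37C, 5% CO2; reagent developed 30min at room temperature.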

[15] = qHTS assay to identify small molecule agonists of the sonic hedgehog signaling (Shh) pathway - cell viability counter screen (AID 1259366); also: nearly all actives have a fitted effect of over 50% in size
Outline: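 In quantitative high-throughput format, 3T3 Gli1-Luc cells were exposed to compounds for 24hr and multiplexed for viability using CellTiter-Fluor, incubated 1hr at 37C before the fluorescence read.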

[16] = qHTS assay to identify small molecule antagonists of the sonic hedgehog signaling (Shh) pathway - cell viability counter screen (AID 1259367); also: nearly all actives have a fitted effect of over 55% in size
Outline: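 NIH/3T3-derived Gli1-Luc reporter cells (2,000 per well) rested 4 hr at 37 C, then received DMSO compounds plus conditioned medium. After 23 hr of treatment, CellTiter-Fluor was added for 1 hr at 37C and fluorescence read.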

[17] = target: Androgen receptor (Homo sapiens) (UniProt P10275); assay: qHTS assay to identify small molecule antagonists of the androgen receptor (AR) signaling pathway using the MDA cell line in the presence of 0.5 nM R1881 (AID 1259243); also: nearly all actives have a fitted effect of over 50% in size
Androgen receptor (Homo sapiens), sequence (P10275 whole entry, looked up): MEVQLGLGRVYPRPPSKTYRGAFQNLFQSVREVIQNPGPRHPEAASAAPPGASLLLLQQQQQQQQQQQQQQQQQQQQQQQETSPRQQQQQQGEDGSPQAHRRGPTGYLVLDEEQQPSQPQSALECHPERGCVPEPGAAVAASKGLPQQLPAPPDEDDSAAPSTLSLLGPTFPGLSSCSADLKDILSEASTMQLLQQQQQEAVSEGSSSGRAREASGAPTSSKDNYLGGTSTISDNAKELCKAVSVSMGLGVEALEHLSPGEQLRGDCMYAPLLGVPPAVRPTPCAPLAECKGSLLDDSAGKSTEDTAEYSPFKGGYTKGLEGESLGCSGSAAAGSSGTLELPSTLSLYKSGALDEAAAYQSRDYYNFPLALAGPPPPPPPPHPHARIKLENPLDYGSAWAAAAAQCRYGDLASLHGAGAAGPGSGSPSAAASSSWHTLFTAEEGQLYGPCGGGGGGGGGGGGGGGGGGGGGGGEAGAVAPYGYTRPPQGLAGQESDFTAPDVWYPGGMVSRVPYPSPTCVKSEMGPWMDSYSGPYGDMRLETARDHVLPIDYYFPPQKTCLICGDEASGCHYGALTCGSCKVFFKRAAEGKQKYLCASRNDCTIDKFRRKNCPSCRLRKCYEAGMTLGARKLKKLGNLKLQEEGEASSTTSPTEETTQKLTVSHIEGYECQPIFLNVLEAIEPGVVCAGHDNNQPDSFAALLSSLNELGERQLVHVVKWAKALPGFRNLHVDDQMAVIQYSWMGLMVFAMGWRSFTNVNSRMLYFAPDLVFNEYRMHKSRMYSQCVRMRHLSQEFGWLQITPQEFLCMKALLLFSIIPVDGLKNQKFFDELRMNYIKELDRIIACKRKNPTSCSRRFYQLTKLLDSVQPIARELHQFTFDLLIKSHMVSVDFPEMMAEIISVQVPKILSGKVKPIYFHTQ
Outline: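 Reporter cells cultured without CO2 receive test chemicals, then 0.5 nM R1881 final; after 16 hr at 37C, ONE-Glo is added and light output recorded.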

[18] = target: Estrogen receptor (Homo sapiens) (UniProt P03372); assay: qHTS assay to identify small molecule antagonists of the estrogen receptor alpha (ER-alpha) signaling pathway using the BG1 cell line in the presence of 0.1 nM 17-beta-estradiol (AID 1259244); also: nearly all actives have a fitted effect of over 50% in size
Estrogen receptor (Homo sapiens), sequence (P03372 whole entry, looked up): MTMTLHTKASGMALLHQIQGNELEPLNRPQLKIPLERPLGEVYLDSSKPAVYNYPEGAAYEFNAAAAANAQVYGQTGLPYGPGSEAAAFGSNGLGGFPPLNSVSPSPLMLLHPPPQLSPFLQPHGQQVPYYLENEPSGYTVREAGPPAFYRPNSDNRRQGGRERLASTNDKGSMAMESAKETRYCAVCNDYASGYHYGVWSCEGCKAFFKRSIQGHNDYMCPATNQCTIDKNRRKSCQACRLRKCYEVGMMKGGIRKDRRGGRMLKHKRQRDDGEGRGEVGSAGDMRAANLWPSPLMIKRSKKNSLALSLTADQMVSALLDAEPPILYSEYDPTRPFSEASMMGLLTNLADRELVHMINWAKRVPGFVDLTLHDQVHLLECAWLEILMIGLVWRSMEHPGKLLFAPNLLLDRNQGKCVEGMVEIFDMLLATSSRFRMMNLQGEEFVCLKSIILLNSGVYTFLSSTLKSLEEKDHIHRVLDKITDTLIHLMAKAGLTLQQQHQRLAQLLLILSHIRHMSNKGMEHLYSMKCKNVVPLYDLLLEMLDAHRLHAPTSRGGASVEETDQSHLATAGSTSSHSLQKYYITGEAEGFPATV
Outline: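 Estradiol at 0.1 nM (final) stimulates the endogenous ER-alpha of VM7Luc4E2 cells carrying an ERE-driven luciferase; compounds are co-incubated 22 h at 37C and luciferase output quantified by luminescence.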

[19] = A CellTox Green Cytotoxicity Assay to monitor cytotoxicity in HepG2 cells - 32 hour (AID 1224883); also: nearly all actives have a fitted effect of over 50% in size
Outline: as §3

[20] = qHTS assay to identify small molecule phospholipidosis (PLD) inducers (AID 1259344; active = well fitted curve in the direction sought with a large enough effect; an effect the other way counts as inactive or inconclusive)
Outline: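 HepG2 cells on collagen I, attached 4 h at 37 C, were co-treated with compound and LipidTOX Red dye for 24 h at 37 C, then fixed with paraformaldehyde plus Hoechst 33342 and imaged by high-content microscopy for phospholipid accumulation.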

Measured: Potency

OC[C@H]1O[C@@H]2O[C@H]3[C@H](O)[C@@H](O)[C@@H](O[C@H]4[C@H](O)[C@@H](O)[C@@H](O[C@H]5[C@H](O)[C@@H](O)[C@@H](O[C@H]6[C@H](O)[C@@H](O)[C@@H](O[C@H]7[C@H](O)[C@@H](O)[C@@H](O[C@H]8[C@H](O)[C@@H](O)[C@@H](O[C@H]9[C@H](O)[C@@H](O)[C@@H](O[C@H]1[C@H](O)[C@H]2O)O[C@@H]9CO)O[C@@H]8CO)O[C@@H]7CO)O[C@@H]6CO)O[C@@H]5CO)O[C@@H]4CO)O[C@@H]3CO
not listed: [17] | [18] | [19] | [20]
inactive: all other assays above

Cc1c(F)cc2c(=O)c(C(=O)O)cn3c2c1CCC3C (stereo not given)
not listed: [14] | [19] | [20]
inactive: all other assays above

CCCc1ccc(N)cc1
not listed: [14] | [17] | [19] | [20]
inactive: all other assays above

C=C(C)C(=O)NCCCN(C)C
not listed: [4] | [8] | [17] | [18] | [20]
inactive: all other assays above

O=c1[nH]c(=O)n([C@H]2O[C@H](CO)[C@@H](O)[C@@H]2O)cc1/C=C\Br
not listed: [19] | [20]
inactive: all other assays above

Nc1cc(N)cc(C(=O)O)c1
not listed: [17] | [19] | [20]
inactive: all other assays above

CC(=O)N[C@@H](CCC(N)=O)C(=O)O
not listed: [14] | [17] | [19]
inactive: all other assays above

OCCCCCCO
not listed: [17] | [18] | [19] | [20]
inactive: all other assays above

C1COCCO1
not listed: [14] | [15] | [19] | [20]
inactive: all other assays above

NC(=O)c1c(Cl)cccc1Cl
not listed: [17] | [19] | [20]
inactive: all other assays above

COC(=O)c1ccc(C(=O)OC)c(C(=O)OC)c1
not listed: [17] | [18] | [19] | [20]
inactive: all other assays above

CC(C=O)Cc1ccc(C(C)C)cc1 (stereo not given)
not listed: [17] | [18] | [19] | [20]
inactive: all other assays above

CCN1CCCC1CNC(=O)c1cc(S(N)(=O)=O)ccc1OC (stereo not given)
not listed: [4] | [5] | [6] | [14] | [15] | [18] | [20]
inactive: all other assays above

O=S(=O)(c1cccc2cnccc12)N1CCCNCC1
not listed: [15] | [17] | [18] | [19]
inactive: all other assays above

CCCC(=O)O[C@]1(C(=O)CCl)[C@@H](C)C[C@H]2[C@@H]3CCC4=CC(=O)C=C[C@]4(C)[C@@]3(F)C(=O)C[C@@]21C
not listed: [19]
inactive: all other assays above

Reference: PubChem BioAssay (Tox21)
